Measured values taken from ChEMBL document CHEMBL3433997, “St. Jude Leishmania screening dataset” (2016).

The compounds below were run against Hexose transporter 1 (Plasmodium falciparum) (UniProt O97467) (assay: ST_JUDE_LEISH: Cytotoxicity at 2uM final concentration against transgenic Leishmania Mexicana promastigotes LmPfHT that are glucose transport deficient and complemented with the Plasmodium falciparum hexose transporter. Activity is measured by DNA content using SYBR green in vitro).
Format: functional
`CC1(C)NC(N)=NC(=N)N1OCCc1ccc(N)cc1` showed an inhibition of 6.43%. `COc1cc(Nc2ccnc3cc(-c4ccncc4)ccc23)cc(OC)c1OC` gave an inhibition of 20.7%. In the case of `C=CCn1c(Sc2ccc(C#N)c([N+](=O)[O-])c2)nnc1-c1cccc(Cl)c1`, the inhibition is reported as -0.51%. With `CCN(CC)/C(=N/C(=N)Nc1ccc(Br)cc1)NCCCCCCN/C(=N\C(=N)Nc1ccc(Br)cc1)N(CC)CC` the inhibition was 0.19%. In the case of `CCN1CCN(C(=O)NC(C(=O)N(C)Cc2ccc(-c3ccc(C(F)(F)F)cc3)cc2)c2cccs2)C(=O)C1=O` (stereo not given), the inhibition is reported as 0.77%. `Cc1ccc(NC(=O)c2ccc3nccnc3c2)cc1OC1CCN(Cc2ccc(F)cc2)CC1` was tested, and the inhibition was 11.1%. Compound `Cc1cc(N(C)CCCN(C)C)nc(Nc2ccc(Br)cc2)n1` has an inhibition of 2.58%. For `CN(CCC1CCN(C(=O)/C=C/c2ccc(Cl)c(Cl)c2)CC1)C1CCC(c2c[nH]c3ccccc23)CC1` (stereo not given), the inhibition was 8.06%. For `Cc1cc(O)c2c3c1C(=O)C=C1C3c3c(c(O)cc(O)c3C(=O)C1(C)C)C2=O` (stereo not given), the inhibition was -5.26%. For `CCN1CCC(NCc2ccc(-c3ccc(Cl)s3)cc2)CC1`, the inhibition was -1.38%. With `CCOC(=O)/C(=N\OC(C(=O)OC(C)(C)C)c1ccccc1)c1csc(NC(c2ccccc2)(c2ccccc2)c2ccccc2)n1` (stereo not given) the inhibition was 1.43%. Compound `CSc1ccc2nccc(Nc3ccc(Oc4ccccc4)cc3)c2c1` has an inhibition of 6.24%. `CCCCCCNCCOc1ccc(-c2nc(-c3ccccc3)c(-c3ccccc3)[nH]2)cc1` showed an inhibition of 1.32%. `CCN(CC)CCN(Cc1ccc(-c2ccc(Br)cc2)cc1)C(=O)Cn1c(CCc2cccc(F)c2F)nc(=O)c2ccccc21` gave an inhibition of 3.29%. `COc1ccc(Cn2c(SCc3ccc(C)cc3)nc3cc(OC)c(OC)cc3c2=N)cc1Cl` gave an inhibition of -4.17%. In the case of `Cc1cc(NC(=O)NCCN2CCC(NS(=O)(=O)c3ccccc3F)CC2)c2ccccc2n1`, the inhibition is reported as 2.12%. For `COc1ccc(OC)c(C=NNc2nc3ccccc3[nH]2)c1`, the inhibition was 5.18%. With `Nc1nc(N)c2c(ccc3c2ccn3Cc2ccccc2)n1` the inhibition was 94%. With `CCN(CC)CCN(Cc1ccc(-c2ccc(C(F)(F)F)cc2)cc1)C(=O)Cn1c(CCc2cc(F)cc(F)c2F)nc(=O)c2ccccc21` the inhibition was 0.76%. `Nc1ccnc(N2CCC(CCOc3ccnc4cc(Cl)ccc34)CC2)c1` was tested, and the inhibition was 22.8%. With `COc1cc(-c2[nH]c(-c3ccc(OCCN(C)C)cc3)cc2-c2ccncc2)ccc1Cl` the inhibition was 1.55%. In the case of `COc1ccc2nc(C)cc(NCc3cccc4ccccc34)c2c1`, the inhibition is reported as 3.81%. `COC(=O)[C@@H](NC(=O)[C@@H](Nc1ccc(C#N)c2ccccc12)C(C)(C)C)c1ccc(O)cc1` was tested, and the inhibition was 1.12%. For `CCn1c(-c2cc(C)on2)nc2cnc(Oc3ccc(C(=O)N4CC(=O)N(C)C4C(C)(C)C)cc3)cc21` (stereo not given), the inhibition was 1.92%. In the case of `COc1ccc2nccc([C@@H](O)CN3CCC(NC(=O)C(c4cc5ccccc5o4)N4CCN(Cc5ccccc5)CC4)CC3)c2c1` (stereo not given in full), the inhibition is reported as 1.35%. `CCCc1cc(Cc2cnc(N)nc2N)cc(CC)c1O` gave an inhibition of 0.94%. Compound `COc1ccc2nccc([C@@H](O)CN3CCC(NC/C=C/c4cccnc4)CC3)c2c1` has an inhibition of 2.98%. With `COc1ccc2nccc([C@@H](O)CN3CCC(NC(=O)c4cc5c(F)cc(F)cc5[nH]4)CC3)c2n1` the inhibition was 84.1%. For `CN1CCC(Oc2ccc(CN3CC[C@H](NC(=O)c4ccc(F)c(F)c4)C3)c3ccccc23)C1` (stereo not given in full), the inhibition was 1%. With `CCCCCCCC1=NN2C(=N)C(=Cc3cc(Br)c(OCc4ccc(F)cc4)c(OCC)c3)C(=O)N=C2S1` the inhibition was 3.17%. `CC(C)COc1ccc(Cl)cc1Cc1ccc(-c2nc3ccc(C(F)(F)F)cc3[nH]2)o1` showed an inhibition of 0.46%. In the case of `CC(C)(C)NC(=O)COC(=O)c1c2c(nc3ccccc13)C(=Cc1ccc3c(c1)OCO3)CCC2`, the inhibition is reported as 1.17%. `CN(CCN(C)C(=O)NCc1ccccc1)C(=O)NCc1ccccc1` showed an inhibition of 3.69%. `CCCCC(CC)C(=O)C(NC(=O)[C@H](CSC(c1ccccc1)(c1ccccc1)c1ccccc1)NC(=O)OC(C)(C)C)C(=O)OC` (stereo not given in full) was tested, and the inhibition was 3.76%. `Cc1cccc2nc(-c3ccc(-c4ccc(NC(=O)Nc5ccsc5)cc4)cc3)[nH]c12` gave an inhibition of -0.26%. In the case of `O=C(Cc1cccc(Cl)c1)Nc1ccc(N2CCC(NCc3ccc4ncccc4c3)CC2)cc1`, the inhibition is reported as 13.6%. Work on `O=C(NCCCCCN1CCC(c2c[nH]c3ccccc23)C1)Nc1ccc(Cl)c(Cl)c1` (stereo not given) yielded an inhibition of 3.21%. Work on `COCCNCc1cccc(-c2cc3nccc(Nc4ccc(Oc5ccccc5)cc4)c3cc2Cl)c1` yielded an inhibition of 2.37%. `N#Cc1ccc(N(CCOc2ccc(Cl)c(F)c2)Cc2ccccc2C(F)(F)F)cc1C(F)(F)F` gave an inhibition of 0.42%. With `CCN(CCCN1CCCCC1)c1cc(C)nc(Nc2ccc(F)c(C(F)(F)F)c2)n1` the inhibition was -1.38%.
